These results are taken from PubChem BioAssay (NCATS).

Inconclusive results are not listed. Activity calls are given as the source filed them. Unless noted, the call rests on the fitted dose curve; in most records, active means well fitted curve in the direction sought with a large enough effect; inconclusive means small, poorly fitted or top-dose-only effect, or another doubt; inactive means no such curve, though single readings can be large; an effect the other way counts as inactive or inconclusive.

Assay [1] is described as follows: Confirmation and Secondary Assay for Modulators of Hemoglobin Beta Chain Splicing at IVS2 654 locus (AID 910).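 Further: HeLa cells stably carrying EGFP split by mutant beta-globin IVS2-654 intron; per-well total GFP intensity by laser scanning cytometry after 2-day treatment; % of control where 0% means no effect.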 The procedure, abridged:
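Readout: per-well total peak green fluorescence (488 nm ex, 500–520 nm em) from objects 5–250 µm, reflecting correct splicing of an EGFP-654 reporter. Compounds were applied for 2 days at 37 °C to overnight-plated HeLa EGFP-654 cells; controls were DMSO and 500 nM IVS2-654 PNA.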

The nature of assay [2]: qHTS Assay for Lipid Storage Modulators (AID 1519; calls by dose curve). The conditions noted are these: Drosophila S3 cells, BODIPY lipid droplet/cell ratio, laser cytometry, cells loaded with oleic acid; for activity change, negative = inhibition: at 57.5 µM (top of the series). In short, it runs like this: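 Cells seeded at 5,000 per well were treated with compounds over a concentration series and loaded with oleic acid (400 uM, as added). Lipid droplet fluorescence (488 nm excitation, 500-530 nm channel) was read by laser-scanning cytometry and normalized to 20 uM Triacsin C.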
Background: Quantitative high-throughput screening tests each substance at several concentrations.

The target of assay [3] is Ubiquitin carboxyl-terminal hydrolase 1 (Homo sapiens) (UniProt O94782). The assay can be described thus: Inhibitors of USP1/UAF1: Pilot qHTS (AID 504865). Further: nearly all actives have a fitted effect of over 35% in size. Further: potency means the concentration at half of the fitted maximal effect. In short, it runs like this: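 Deubiquitinase activity followed as kinetic rhodamine fluorescence release from 150 nM Ub-Rho. 1 nM USP1/UAF1 with compound, after 15 min room-temperature preincubation, in HEPES pH 7.8 buffer containing TCEP, EDTA, BSA and Tween-20.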

A short description of assay [4]: Primary qHTS for small molecule stabilizers of the endoplasmic reticulum resident proteome: Secreted ER Calcium Modulated Protein (SERCaMP) assay (AID 1508630). Further: on the % scale 0 is the no-effect control and ±100 the full control effect. The procedure, abridged: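 The SH-SY5Y reporter protocol was run at 3 concentrations up to 38.3 uM (primary) or 11 concentrations (follow-up): 16 h compound, 100 nM thapsigargin for 4 h, then extracellular luciferase luminescence.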

For assay [5], the target named is Cytochrome P450 1A2 (Homo sapiens) (UniProt P05177). In words: p450-cyp1a2 (AID 410; calls by dose curve; further: potency means the concentration at half of the fitted maximal effect;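 on activity change, negative = inhibition: -100% = full effect of reference inhibitor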). The procedure, abridged:
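Luminescent demethylation readout: Luciferin-ME (100uM, equal to Km) turned over by 20nM CYP1A2 for 60 min at room temperature after NADPH regeneration addition, following 10 min compound preincubation. Normalization used 57 uM furafylline as full inhibition.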

Assay [6] concerns the target Glucocorticoid receptor (Homo sapiens) (UniProt P04150). In words: GR-GFP Redistribution (AID 450;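 active means compounds whose dose series gives a full or clear partial fitted curve of increased nuclear translocation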; further: potency means the concentration at half of the fitted maximal effect). The conditions noted are these: U2OS GR-GFP nuclear translocation, laser cytometry, 2 h.
Assay [7] has as its target Mitogen-activated protein kinase 10 (Mus musculus) (UniProt Q61831). The assay can be described thus: JNK3 AlphaScreen Assay (AID 530; active means well fitted curve in either direction with a large enough effect, not every such curve was filed as active;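 further: kinase came from lysate of stimulated human HepG2 cells; signal reports phosphorylation of biotinylated GST-cJun 1-79 at Ser73 with 10 µM ATP; on the % scale 0 is the no-effect control and ±100 the full control effect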). In short, it runs like this:
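qHTS titrations with 15 min compound pre-incubation before adding ATP (10 uM final). Read-out: AlphaScreen of Ser73-phosphorylated biotin-GST-cJun using HepG2 lysate JNK3 activated by IL-1β and TNFα.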
(Bead proximity is the source of the signal in Alpha formats.)

Assay [8] has as its target 3',5'-cyclic-AMP phosphodiesterase 4B (Homo sapiens) (UniProt Q07343). The assay can be described thus: qHTS Assay for Inhibitors of PDE-IV (AID 607; active means well fitted activation curve with a large enough effect in the main read-out, with a control signal flat, not every such curve was filed as active; further: % of control where 0% means no effect). The procedure, abridged:
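ACTOne HEK293 cells carry a modified cAMP-gated CNG channel and express endogenous PDE4; plated 1000 cells/well, compounds up to 22.9 uM final. Membrane-potential dye fluorescence (ex 535/em 590) was read; parental cells received 10 uM forskolin + 100 uM RO 20-1724.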

Assay [9] addresses Lysosomal acid glucosylceramidase (Homo sapiens) (UniProt P04062). In words: Glucocerebrosidase-p2 (AID 348; in the data active means potency below about 10 µM; further: potency means the concentration at half of the fitted maximal effect). The conditions noted are these: purified GBA, blue fluorogenic substrate, 40 min. The procedure, abridged: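 Normal human glucocerebrosidase (0.2 nM) with blue fluorogenic substrate (80 uM final) in citrate/phosphate pH 5.9 with 10mM sodium taurocholate, 0.01% tween-20; 40 min RT, NaOH/glycine stop; fluorescence Ex 365/Em 440; AC50 from a titration from 0.6 nM upwards.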

Assay [10] is described as follows: AP1 Signaling Pathway (AID 357; active means well fitted curve in either direction with a large enough effect, not every such curve was filed as active;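 further: ME-180 reporter cells stimulated with EGF at its EC50 level; on the % scale 0 is the no-effect control and ±100 the full control effect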). The conditions noted are these: ME-180 AP-1-bla reporter, EGF-induced, beta-lactamase ratio, 5 h; at 7.69 µM (top of the series) unless noted. The procedure, abridged: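 Beta-lactamase reporter under AP-1 response element, ME-180 background. Stimulus: EC50 EGF. Compound exposure 5 h, 37 °C. Detection: CCF4, 2.5 h RT, 460/530 nm. Values: AC50 from titration.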

Assay [11] in a line: NFAT Signaling Pathway (AID 444; active means well fitted curve in either direction with a large enough effect, not every such curve was filed as active;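 further: carbachol stimulus at about its EC50 of 1 µM final; on the % scale 0 is the no-effect control and ±100 the full control effect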). The conditions noted are these: Jurkat NFAT-bla M1, carbachol, beta-lactamase ratio, 5 h; at 7.69 µM (top of the series) unless noted. In short, it runs like this: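 Read-out: CCF4 FRET ratio (460 nm/530 nm) after 1 h RT dye loading, used for %activity and AC50 from titration series. Cells: Jurkat NFAT-β-lactamase/M1 line, treated with compound plus 1 uM carbachol for 5 h, 37 °C.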

A short description of assay [12]: Stat Signaling Pathway (AID 446; active means well fitted curve in either direction with a large enough effect, not every such curve was filed as active). The conditions noted are these: ME-180 (cervical carcinoma) SIE beta-lactamase reporter, IL-6 stimulated, 5 h; at 7.69 µM (top of the series) unless noted. In short, it runs like this: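 Compound effects on IL-6-induced STAT reporter activity were measured in ME-180 cells. After overnight culture, cells were co-treated with 40 pM IL-6 for 5 hrs before beta-lactamase substrate loading at room temperature.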

Assay [13] addresses Glucocorticoid receptor (Homo sapiens) (UniProt P04150). The assay can be described thus: GR-EFC Redistribution (AID 451; calls by dose curve; further: potency means the concentration at half of the fitted maximal effect). The conditions noted are these: CHO-K1 GR-EFC translocation, beta-gal luminescence, 2 h. In short, it runs like this: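 Translocation of GR-ED fusion to nuclear EA restores b-gal, read by luminescence after 1 h room-temperature detection. Engineered CHO-K1 biosensor cells, 1,000/well, exposed 2 h at 37 C to titrations up to 46 uM final.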

The target in assay [14] is Dual specificity protein kinase CLK4 (Homo sapiens) (UniProt Q9HAZ1). The assay can be described thus: qHTS Assay for Inhibitors of CDC-like Kinase 4 (ADP-FP Assay) (AID 1795).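 Further: recombinant human CLK4 phosphorylating RS repeat peptide at 1 µM ATP; on the % scale 0 is the no-effect control and ±100 the full control effect; nearly all actives have a fitted effect of over 60% in size.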 In short, it runs like this:
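Kinase activity was measured as ADP production using Transcreener orange tracer (4 nM) and ADP antibody (1 ug/mL) fluorescence polarization, with ADP calculated from a calibration curve. The 1 h reaction contained 6.25 nM Clk4, 1 uM ATP and 100 uM RS peptide at pH 7.5 with Mg2+.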

The target of assay [15] is Rap guanine nucleotide exchange factor 3 (Homo sapiens) (UniProt O95398). The assay can be described thus: Confirmatory qHTS for antagonist of cAMP-regulated guanine nucleotide exchange factor 3 (EPAC1) (AID 1645880).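 Further: plate controls were DMSO only for no effect and full effect of the ATA control for full effect; nearly all actives have a fitted effect of over 55% in size.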 In short, it runs like this:
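Released BODIPY-GDP fluoresces less than Rap1-bound BODIPY-GDP; the signal is followed at 480/540 nm at 5-min intervals over 30 min, after 5 min at room temperature. Reactions contain 100 nM EPAC1, 250 nM RAP1B-BODIPY-GDP and 50 uM GDP; results are normalized to ATA and DMSO.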

For assay [16] the target is unchanged. In words: Confirmatory qHTS for agonist of cAMP-regulated guanine nucleotide exchange factor 3 (EPAC1) (AID 1645881).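 Further: EPAC1 catalysed release of BODIPY-GDP from Rap1B seen as fluorescence loss; 100% = effect of cAMP agonist control; nearly all actives have a fitted effect of over 75% in size.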
In assay [17] the target is Rap guanine nucleotide exchange factor 4 (Homo sapiens) (UniProt Q8WZA2). In words: Confirmatory qHTS for agonist of cAMP-regulated guanine nucleotide exchange factor 4 (EPAC2) (AID 1645884).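 Further: nucleotide exchange releases bodipy-GDP from Rap1 and this lowers its fluorescence; on the % scale 0 is the no-effect control and ±100 the full control effect; nearly all actives have a fitted effect of over 65% in size.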
Assay [18] shares this target. In words: Confirmatory qHTS for antagonist of cAMP-regulated guanine nucleotide exchange factor 4 (EPAC2) (AID 1645885). Further: on the % scale 0 is the no-effect control and ±100 the full control effect; nearly all actives have a fitted effect of over 25% in size.
For assay [19], the target named is Cytochrome P450 3A4 (Homo sapiens) (UniProt P08684). The assay can be described thus: qHTS Assay for Inhibitors and Substrates of Cytochrome P450 3A4 (AID 884). Further: potency means the concentration at half of the fitted maximal effect; nearly all actives have a fitted effect of over 50% in size. In short, it runs like this: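 Luminescent readout of luciferin produced by CYP3A4 (20 nM) dealkylation of Luciferin-PPXE, 25 uM (its KM). NADPH-driven reaction ran 60 min at RT after 10 min compound preincubation; data scaled to 57 uM ketoconazole as 100% inhibition.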

The target is the same in assay [20]. The assay can be described thus: qHTS Assay for Activators of Cytochrome P450 3A4 (AID 885). Further: nearly all actives have a fitted effect of over 65% in size. In short, it runs like this:
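CYP3A4 activity: Luciferin-PPXE O-dealkylation, 25uM substrate, 200mM KPO4, RT throughout. Read-out is luciferase luminescence; higher values reflect activation.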

The mark [21] stands for this setting: measured here: cell count channel max response.
Where [22] appears, read: measured here: lipid channel max response.

Sequence of Ubiquitin carboxyl-terminal hydrolase 1 (Homo sapiens) (O94782 whole entry, looked up): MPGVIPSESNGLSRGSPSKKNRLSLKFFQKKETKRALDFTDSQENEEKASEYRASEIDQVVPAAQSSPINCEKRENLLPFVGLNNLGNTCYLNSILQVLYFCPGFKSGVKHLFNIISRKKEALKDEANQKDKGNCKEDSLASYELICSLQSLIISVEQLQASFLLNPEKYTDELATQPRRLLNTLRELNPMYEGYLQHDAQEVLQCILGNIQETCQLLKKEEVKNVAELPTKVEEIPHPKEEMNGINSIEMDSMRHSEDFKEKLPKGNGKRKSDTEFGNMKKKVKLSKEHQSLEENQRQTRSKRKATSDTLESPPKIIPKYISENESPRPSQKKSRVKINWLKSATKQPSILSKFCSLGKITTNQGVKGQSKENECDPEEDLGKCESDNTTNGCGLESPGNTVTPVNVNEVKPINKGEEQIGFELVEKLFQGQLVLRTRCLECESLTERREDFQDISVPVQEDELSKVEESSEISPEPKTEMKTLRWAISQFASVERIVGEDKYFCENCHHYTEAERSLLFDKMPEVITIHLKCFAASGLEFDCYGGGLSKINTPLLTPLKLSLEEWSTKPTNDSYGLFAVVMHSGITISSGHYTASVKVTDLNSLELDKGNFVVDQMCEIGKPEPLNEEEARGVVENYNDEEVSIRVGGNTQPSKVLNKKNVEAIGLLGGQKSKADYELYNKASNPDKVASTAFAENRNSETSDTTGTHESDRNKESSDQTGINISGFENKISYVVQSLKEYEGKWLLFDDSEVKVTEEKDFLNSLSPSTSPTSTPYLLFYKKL
Sequence of 3',5'-cyclic-AMP phosphodiesterase 4B (Homo sapiens) (Q07343 whole entry, looked up): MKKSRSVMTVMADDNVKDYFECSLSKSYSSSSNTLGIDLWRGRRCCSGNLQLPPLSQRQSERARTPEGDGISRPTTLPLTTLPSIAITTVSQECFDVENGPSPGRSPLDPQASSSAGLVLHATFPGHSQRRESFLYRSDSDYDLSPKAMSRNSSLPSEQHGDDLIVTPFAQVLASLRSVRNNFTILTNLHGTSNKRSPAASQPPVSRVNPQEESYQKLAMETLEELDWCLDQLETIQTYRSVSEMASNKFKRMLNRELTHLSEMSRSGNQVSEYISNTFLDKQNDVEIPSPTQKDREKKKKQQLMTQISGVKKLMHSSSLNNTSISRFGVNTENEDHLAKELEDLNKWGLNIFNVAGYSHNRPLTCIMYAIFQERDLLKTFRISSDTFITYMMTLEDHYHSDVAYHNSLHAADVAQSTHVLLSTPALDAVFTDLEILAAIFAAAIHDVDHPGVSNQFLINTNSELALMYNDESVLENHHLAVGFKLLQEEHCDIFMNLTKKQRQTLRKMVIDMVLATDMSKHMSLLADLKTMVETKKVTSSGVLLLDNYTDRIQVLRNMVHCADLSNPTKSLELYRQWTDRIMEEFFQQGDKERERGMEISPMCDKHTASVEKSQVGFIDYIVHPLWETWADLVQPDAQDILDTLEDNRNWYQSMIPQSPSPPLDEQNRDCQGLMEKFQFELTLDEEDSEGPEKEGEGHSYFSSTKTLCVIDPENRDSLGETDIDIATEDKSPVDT
Sequence of Rap guanine nucleotide exchange factor 3 (Homo sapiens) (O95398 whole entry, looked up): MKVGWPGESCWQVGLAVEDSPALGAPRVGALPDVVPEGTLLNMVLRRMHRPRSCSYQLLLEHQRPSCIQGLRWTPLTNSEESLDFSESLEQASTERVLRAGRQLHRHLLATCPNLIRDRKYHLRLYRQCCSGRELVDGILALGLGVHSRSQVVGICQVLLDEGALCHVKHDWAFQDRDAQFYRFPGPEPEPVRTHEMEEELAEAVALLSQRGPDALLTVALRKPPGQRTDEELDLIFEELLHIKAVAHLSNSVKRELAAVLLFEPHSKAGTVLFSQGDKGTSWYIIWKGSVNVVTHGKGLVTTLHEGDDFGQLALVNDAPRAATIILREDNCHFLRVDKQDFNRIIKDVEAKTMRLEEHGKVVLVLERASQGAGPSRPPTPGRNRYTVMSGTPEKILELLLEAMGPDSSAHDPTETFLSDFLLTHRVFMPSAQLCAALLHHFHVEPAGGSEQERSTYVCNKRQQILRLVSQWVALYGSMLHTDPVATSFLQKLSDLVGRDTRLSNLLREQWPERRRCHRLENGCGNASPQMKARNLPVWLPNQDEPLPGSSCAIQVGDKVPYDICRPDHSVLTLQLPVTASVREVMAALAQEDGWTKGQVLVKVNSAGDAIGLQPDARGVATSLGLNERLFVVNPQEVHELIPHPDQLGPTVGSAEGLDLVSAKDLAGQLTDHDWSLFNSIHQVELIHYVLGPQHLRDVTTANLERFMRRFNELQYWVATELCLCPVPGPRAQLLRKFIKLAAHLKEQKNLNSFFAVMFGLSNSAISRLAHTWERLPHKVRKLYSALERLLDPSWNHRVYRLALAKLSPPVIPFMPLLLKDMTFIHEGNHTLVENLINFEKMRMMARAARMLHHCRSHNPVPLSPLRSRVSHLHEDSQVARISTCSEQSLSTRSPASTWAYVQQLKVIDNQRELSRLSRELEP
Sequence of Glucocorticoid receptor (Homo sapiens) (P04150 whole entry, looked up, the tested form may be a part): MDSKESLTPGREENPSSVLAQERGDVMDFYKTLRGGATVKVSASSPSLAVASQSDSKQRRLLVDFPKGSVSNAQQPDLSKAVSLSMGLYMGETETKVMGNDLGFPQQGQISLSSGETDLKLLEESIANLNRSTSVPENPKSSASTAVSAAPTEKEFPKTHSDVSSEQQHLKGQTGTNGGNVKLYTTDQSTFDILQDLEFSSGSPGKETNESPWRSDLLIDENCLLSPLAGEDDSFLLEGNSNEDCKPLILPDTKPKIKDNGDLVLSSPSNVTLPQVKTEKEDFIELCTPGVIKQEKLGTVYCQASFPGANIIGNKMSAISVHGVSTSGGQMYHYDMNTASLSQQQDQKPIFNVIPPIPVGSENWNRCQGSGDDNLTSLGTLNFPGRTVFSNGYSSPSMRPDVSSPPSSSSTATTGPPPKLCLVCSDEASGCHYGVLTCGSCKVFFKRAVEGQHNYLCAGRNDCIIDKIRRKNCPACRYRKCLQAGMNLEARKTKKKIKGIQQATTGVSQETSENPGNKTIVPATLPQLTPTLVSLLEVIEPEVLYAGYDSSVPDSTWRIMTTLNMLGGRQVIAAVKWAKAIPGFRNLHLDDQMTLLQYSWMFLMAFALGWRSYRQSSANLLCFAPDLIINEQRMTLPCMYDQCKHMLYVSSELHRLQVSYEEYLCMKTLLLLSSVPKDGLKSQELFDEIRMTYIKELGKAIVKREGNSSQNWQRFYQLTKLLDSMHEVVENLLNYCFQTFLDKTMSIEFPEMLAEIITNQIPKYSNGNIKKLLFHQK
Sequence of Cytochrome P450 3A4 (Homo sapiens) (P08684 whole entry, looked up): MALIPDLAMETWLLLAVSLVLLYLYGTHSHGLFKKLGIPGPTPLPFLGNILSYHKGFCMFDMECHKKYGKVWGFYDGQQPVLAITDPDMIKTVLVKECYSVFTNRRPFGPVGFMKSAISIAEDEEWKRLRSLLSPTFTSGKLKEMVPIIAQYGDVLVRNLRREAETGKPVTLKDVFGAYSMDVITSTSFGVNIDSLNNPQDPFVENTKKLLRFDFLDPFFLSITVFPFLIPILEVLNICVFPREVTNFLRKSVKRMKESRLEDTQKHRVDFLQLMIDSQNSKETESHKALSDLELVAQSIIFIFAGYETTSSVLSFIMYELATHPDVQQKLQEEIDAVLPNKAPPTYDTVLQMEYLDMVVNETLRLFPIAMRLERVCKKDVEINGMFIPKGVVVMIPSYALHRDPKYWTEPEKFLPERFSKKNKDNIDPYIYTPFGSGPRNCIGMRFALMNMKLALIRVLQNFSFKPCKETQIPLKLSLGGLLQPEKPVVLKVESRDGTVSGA
Sequence of Rap guanine nucleotide exchange factor 4 (Homo sapiens) (Q8WZA2 whole entry, looked up): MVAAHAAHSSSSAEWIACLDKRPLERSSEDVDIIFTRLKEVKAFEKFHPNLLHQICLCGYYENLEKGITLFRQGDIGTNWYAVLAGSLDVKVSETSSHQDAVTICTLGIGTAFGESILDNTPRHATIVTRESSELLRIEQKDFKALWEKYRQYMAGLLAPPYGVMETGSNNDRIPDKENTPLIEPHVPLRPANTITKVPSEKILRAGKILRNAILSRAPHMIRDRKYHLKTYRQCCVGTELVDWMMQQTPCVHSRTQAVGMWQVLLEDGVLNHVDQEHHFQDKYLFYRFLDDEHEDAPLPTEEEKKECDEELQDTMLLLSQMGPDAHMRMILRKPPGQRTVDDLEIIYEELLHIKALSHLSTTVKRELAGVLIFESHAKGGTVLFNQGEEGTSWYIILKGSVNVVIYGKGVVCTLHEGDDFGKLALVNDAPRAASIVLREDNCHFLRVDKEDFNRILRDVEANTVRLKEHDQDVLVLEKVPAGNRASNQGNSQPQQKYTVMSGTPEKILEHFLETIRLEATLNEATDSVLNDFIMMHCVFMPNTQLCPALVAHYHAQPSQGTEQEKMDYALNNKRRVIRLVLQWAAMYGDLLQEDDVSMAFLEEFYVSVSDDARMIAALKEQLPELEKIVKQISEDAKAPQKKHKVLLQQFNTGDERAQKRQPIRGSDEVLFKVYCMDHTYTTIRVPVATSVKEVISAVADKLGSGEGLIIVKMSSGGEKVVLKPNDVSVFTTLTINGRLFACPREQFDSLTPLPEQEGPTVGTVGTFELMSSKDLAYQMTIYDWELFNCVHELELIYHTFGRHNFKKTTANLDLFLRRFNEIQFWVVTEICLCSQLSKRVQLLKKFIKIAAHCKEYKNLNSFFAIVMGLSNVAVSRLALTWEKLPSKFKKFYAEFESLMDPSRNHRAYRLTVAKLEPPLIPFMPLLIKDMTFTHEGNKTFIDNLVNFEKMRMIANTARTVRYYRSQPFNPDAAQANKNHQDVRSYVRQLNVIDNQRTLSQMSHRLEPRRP

Turning to `O=C1C=C(O)c2ccccc2C1=O`, the Potency entry in assay [1] was “inactive”. Besides, in assay [2], the activity change, negative = inhibition was -2.81% (inactive). Also, the max response in assay [2] (setting [21]) is -0.646%; in [2] (setting [22]), -2.25%. In assay [3], the Potency is 50.1 µM (active). Besides, the result in assay [4] was inactive.
`N[C@H](C(=O)O)c1ccc(O)c(C(=O)O)c1`: the Potency result in assay [5], in [7], in [8] and in assay [3] was “inactive” in each case. The Potency in assay [6] was > 46 µM (inactive). Moreover, the activity change, negative = inhibition in [2] was 1.32% (inactive). The results for the max response in assay [2] (setting [21]) and in assay [2] (setting [22]) were 18.1% and 22.5%, respectively. Also, the result in [4] was inactive.
For `CN(C)c1ncc2nc(-c3ccc(F)cc3)c(=O)n(-c3ccccc3)c2n1`, the figures for the Potency in assay [9], in assay [6] and in [13] were > 11.4 µM (inactive), > 9.22 µM (inactive) and > 46 µM (inactive), respectively. Also, the activity change, negative = inhibition in assay [10] was -8.28% (inactive); in [11], 20.7% (inactive). Further, the activity, negative = inhibition in [12] is 28.3% (inactive). For the same compound, the Potency entry in [7], in assay [14], in assay [3], in assay [15], in assay [16] and in assay [17] was “inactive” each time. Moreover, in assay [18], the Potency entry is “inactive”. In [4], the outcome was inactive.
With `COc1ccc(Oc2ncc3nc(-c4ccc(F)cc4)c(=O)n(C)c3n2)cc1`, the Potency was 2 µM (active) in assay [5], > 9.22 µM (inactive) in [6], > 46 µM (inactive) in assay [13] and 3.98 µM (active) in assay [19]. Moreover, the figures for the activity change, negative = inhibition in assay [11] and in [2] were -22.3% (inactive) and 4.46% (inactive), respectively. Besides, the activity, negative = inhibition in assay [12] was 12.3% (inactive). The Potency result in assay [7], in assay [8] and in [20] was “inactive” each time. For the same compound, the results for the max response in assay [2] (setting [21]) and in assay [2] (setting [22]) were 18% and 24.3%, respectively. The outcome in assay [4] was inactive.
On to `COc1ccc(Oc2ncc3nc(-c4cc(F)cc(F)c4)c(=O)n(C[C@H]4CCCO4)c3n2)cc1`, for which the Potency in assay [9] was > 11.4 µM (inactive); in assay [6], > 9.22 µM (inactive); in [13] it was > 46 µM (inactive). Besides, the figures for the activity change, negative = inhibition in [10] and in [11] were -5.29% (inactive) and -11.6% (inactive), respectively. The activity, negative = inhibition in [12] is -0.431% (inactive). The Potency entry in [7], in assay [8], in [14], in assay [3], in [15] and in assay [16] was “inactive” throughout. Moreover, the Potency result in [17] and in assay [18] was “inactive” each time. The result in assay [4] was inactive.
Consider `CS(=O)(=O)Nc1cccc(-c2ccc3ncnc(Nc4ccc(F)cc4)c3c2)c1`, for which the Potency was 0.794 µM (active) in assay [5], > 46 µM (inactive) in assay [6], > 46 µM (inactive) in assay [13] and 7.94 µM (active) in [19]. Further, in [12], the activity, negative = inhibition was 4.21% (inactive). The Potency result in assay [7], in [20] and in assay [1] was “inactive” throughout. Moreover, in assay [2], the activity change, negative = inhibition was 2.96% (inactive). In addition, the max response in [2] (setting [21]) is -27.4%; in [2] (setting [22]), -14.7%. In addition, the outcome in assay [4] was inactive.
With `Clc1cccc2c1CN(C1=NCCN1)C2`, the values for the Potency in assay [5], in assay [6] and in assay [13] were 0.398 µM (active), > 46 µM (inactive) and > 46 µM (inactive), respectively. For the same compound, the Potency entry in assay [7], in [8] and in assay [3] was “inactive” throughout. The activity change, negative = inhibition in assay [2] is 3.4% (inactive). Besides, the max response was 12.9% in assay [2] (setting [21]) and 20.6% in [2] (setting [22]). For the same compound, the outcome in assay [4] was inactive.
As for `COc1ccc2[nH]cc(CCNc3nc(-c4cccc(C#N)c4)nc4ccccc34)c2c1`, the Potency in assay [6] and in assay [13] was > 46 µM (inactive) throughout. Further, the Potency result in [7], in [8], in assay [14], in assay [3], in [15] and in assay [16] was “inactive” throughout. Moreover, the Potency result in [17] and in assay [18] was “inactive” each time. Also, the result in [4] was inactive.
